A number with no mark means an inactive call. The rule behind the calls is not given here.

The values that follow come from PubChem BioAssay (NCATS).
Potency is the fitted concentration of half-maximal effect.

The subject of this experiment is HIV-1 nucleocapsid protein NCp7 (binding to TG oligonucleotide). Kind of experiment: HIV Nucleocapsid (AID 346).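 Note: potency is for inhibitors that block NC binding and lower polarization.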 Conditions: HIV-1 NC / fluorescein-TGTGTGTG probe, fluorescence polarization. An outline of the steps:
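Inhibition of nucleocapsid binding to single-stranded 5'-TGTGTGTG probe (10 nM) was measured by fluorescence polarization after 1 hr at room temperature with 100 nM protein under high-salt, zinc-containing, reducing conditions.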
Turning to `CC(C)CN1CC[C@@]2(CCCN(C(=O)c3cccc(F)c3)C2)C1`, the Potency was more than 20 µM. Next, `COc1ccccc1-c1ccc2ncnc(NCc3ccccc3)c2c1`: more than 20 µM; `COc1ccc(-c2nc3cnc(N4CCOCC4)nc3n(C)c2=O)cc1`: more than 20 µM. Turning to `CN(C)c1ncc2nc(-c3ccccc3)c(=O)n(C[C@H]3CCCO3)c2n1`, the Potency was more than 20 µM. As for `COc1ccccc1CN1CC2(CCN(C(=O)c3cccc(F)c3)CC2)C1`, the Potency is more than 20 µM. Next, `O=c1c(-c2cccs2)nc2cncnc2n1C1CC1`: more than 20 µM; `O=c1c(CCc2ccccc2)nc2cncnc2n1Cc1ccccc1Cl`: more than 20 µM. On to `Cc1noc(C)c1-c1nc(N2CCNCC2)c2ccccc2n1`, for which the Potency was more than 20 µM.

In the case of `COCC(=O)N1CCC2(CCCN(Cc3ccccc3)C2)CC1`, the Potency is more than 20 µM. In the case of `CN(C)C(=O)c1ccc(-c2ccc3ncnc(Nc4ccccc4)c3c2)cc1`, the Potency is more than 20 µM. Next, `O=c1c(-c2ccccc2)nc2cncnc2n1Cc1ccccc1Cl`: more than 20 µM; `O=c1cnc2cnc(Nc3ccccc3)nc2n1C[C@H]1CCCO1`: more than 20 µM. As to `CN(Cc1ccco1)c1nc(-c2ccccc2C(F)(F)F)nc2ccccc12`, the Potency is more than 20 µM. Take `CN(C)Cc1ccccc1-c1nc(NC2CCNCC2)c2ccccc2n1`: the Potency was more than 20 µM. As for `COc1ccccc1-c1ccc2ncnc(NCCNC(C)=O)c2c1`, the Potency was more than 20 µM.

As to `CCNc1ncc2nc(-c3ccc(F)cc3)c(=O)n(CCOC)c2n1`, the Potency was more than 4 µM. On to `COCCNc1cc(-c2c(C)noc2C)ncn1`, for which the Potency was more than 20 µM. Turning to `COc1ccc(Oc2ncc3nc(C)c(=O)n(-c4ccccc4)c3n2)cc1`, the Potency is more than 20 µM. For `CN(C)c1ccc(-c2cncnc2NCc2cccs2)cc1`, the Potency is more than 20 µM. For `CN1CCN(c2ncc3nc(-c4cn(C)c5ccccc45)c(=O)n(CCc4ccccc4)c3n2)CC1`, the Potency is more than 4 µM. Consider `COc1ncc2nc(-c3ccc(F)cc3)c(=O)n(C3CC3)c2n1`, for which the Potency is more than 20 µM. On to `Cc1noc(C)c1-c1nc(NC2CCNCC2)c2ccccc2n1`, for which the Potency was more than 20 µM.

For `CN(Cc1ccco1)c1cc(-c2ccccc2C(F)(F)F)ncn1`, the Potency was more than 20 µM. The figure for `Cc1noc(C)c1-c1nccc(N2CCOCC2)n1` is more than 20 µM. On to `CN(C)c1ncc2nc(CCc3ccccc3)c(=O)n(C3CC3)c2n1`, for which the Potency was more than 20 µM. Next, `COCCn1c(=O)c(-c2ccc(Cl)cc2)nc2cnc(N(C)C)nc21`: more than 20 µM; `N#Cc1ccccc1-c1cncnc1NCc1cccnc1`: more than 20 µM; `Cc1ccccc1-c1nc(N(C)C)c2ccccc2n1`: more than 20 µM. `O=C(c1cc(C(F)(F)F)cc(C(F)(F)F)c1)N1CCC2(CCCN(Cc3nccs3)C2)CC1`: the Potency was more than 20 µM. Next, `COc1ccc(C(=O)N2CCC[C@@]3(CCN(C(=O)NC(C)C)C3)C2)cc1`: more than 20 µM; `O=C(c1cccc(F)c1)N1CCC2(CCCN(Cc3ccccc3)C2)CC1`: more than 20 µM; `Cc1cnc(CNc2nc(-c3ccccc3C(F)(F)F)nc3ccccc23)cn1`: more than 20 µM. `Cn1cccc1C(=O)N1CCC2(CC1)CN(C(=O)Nc1cccc(F)c1)C2`: the Potency was more than 20 µM. `COc1ccc(-n2c(=O)cnc3cnc(OC)nc32)cc1`: the Potency was more than 20 µM.

Take `COc1cccc(Nc2ncc3ncc(=O)n(CCc4ccccc4)c3n2)c1`: the Potency was more than 4 µM. In the case of `COc1ccc(C(=O)N2CCC3(CCN(Cc4ccccc4)CC3)CC2)cc1`, the Potency was more than 20 µM. Take `N#Cc1cccc(NC(=O)N2CCC3(CC2)CCN(C(=O)c2cnccn2)CC3)c1`: the Potency is more than 20 µM. Next, `COCCNc1ncnc2ccc(-c3ccccc3CN(C)C)cc12`: more than 20 µM. Next, `Cn1cc(-c2nc3cnc(N4CCOCC4)nc3n(C3CC3)c2=O)c2ccccc21`: more than 20 µM; `COCCn1c(=O)c(C)nc2cnc(Nc3ccccc3)nc21`: more than 20 µM.
